Compound activity: PubChem, National Center for Advancing Translational Sciences (NCATS)
AmpC inh no detg: AmpC beta-lactamase inhibition without detergent; Potency, µM (top dose mostly 57.1 µM), for inactives: at the highest dose activity change, negative = inhibition, hits mostly inhibitors; AmpC nitrocefin hydrolysis, absorbance 480 nm, 0.0001% Triton; P00811; 330,000 tested, 0.52% active;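 note: potency is the fitted concentration of half-maximal effect; plate controls were no compound for no effect and no enzyme for full effect; nearly all actives have a fitted effect of over 20% in size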
Target sequence (P00811 whole entry, looked up): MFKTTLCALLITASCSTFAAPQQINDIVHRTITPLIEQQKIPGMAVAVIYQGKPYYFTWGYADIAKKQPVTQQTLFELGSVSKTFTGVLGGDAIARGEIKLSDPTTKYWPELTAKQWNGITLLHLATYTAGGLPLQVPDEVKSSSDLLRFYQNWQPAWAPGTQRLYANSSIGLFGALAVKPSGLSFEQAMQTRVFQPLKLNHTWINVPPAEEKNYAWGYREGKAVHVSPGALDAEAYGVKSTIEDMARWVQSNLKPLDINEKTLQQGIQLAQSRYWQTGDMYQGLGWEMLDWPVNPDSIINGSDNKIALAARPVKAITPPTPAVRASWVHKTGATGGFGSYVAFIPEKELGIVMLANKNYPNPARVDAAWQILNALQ
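20 mM phosphate pH 7.0 + 0.01% (detergent screen) or 0.0001% Triton X-100; 5.3 nM AmpC reagent; cpd preinc 15 min RT; nitrocefin (800 uM stock) to start; A480 q20 s × 4 min; Activity was normalised to no-enzyme and no-compound control wells.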
NS1 function inh: influenza NS1 inhibition; Potency, µM (series often up to 46.1 µM), inactives show at the top dose activity, positive = more growth; 270,000 tested, 0.4% active; calls by dose curve; note: potency is the fitted concentration of half-maximal effect; actives are rising curves; nearly all actives have a fitted effect of over 50% in size
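Compounds were scored for reversing the slow growth caused by influenza A NS1 in S. cerevisiae, measured by optical density at 600 nm. Assay medium contained 2% galactose at pH 6.0; NS1-free yeast of the same strain were the positive control.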
CHX counter: affects cycloheximide protein synthesis inhibition readout, counter-screen | 300,000 tested, 12% active | cell reporter, cycloheximide protein synthesis inhibition counterscreen | AID 2314 | max response, %; in the data active = max response mostly above about 13%, no sharp cut-off; inactive = mostly below about 14%; note: read at 38.3 µM for the half of the compounds with a filed dose; 0% is about no effect
Shiga inhibitor: Shiga toxin inhibition; Vero cells, Shiga toxin protein synthesis inhibition reporter; inhibition, % at 38.7 µM; 290,000 tested, 9.2% active; in the data active = inhibition mostly above about 28%, no sharp cut-off; inactive = mostly below about 43%; note: 0% is about no effect
AmpC detergent: AmpC beta-lactamase inhibition with detergent present; P00811; AmpC hydrolysis of nitrocefin, absorbance 480 nm, 0.01% Triton; 370,000 tested, 0.041% active; AID 485294; Potency, µM (top dose mostly 114 µM), without a hit: at the highest dose activity change, negative = inhibition, actives largely listed as inhibitors;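 note: potency is the fitted concentration of half-maximal effect; 0% = no-compound wells and -100% = no-enzyme wells; nearly all actives have a fitted effect of over 25% in size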
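20 mM phosphate pH 7.0 + 0.01% (detergent screen) or 0.0001% Triton X-100; 5.3 nM AmpC reagent; cpd preinc 15 min RT; nitrocefin (800 uM stock) to start; A480 q20 s × 4 min; Activity was normalised to no-enzyme and no-compound control wells.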
Numbers without * were called inactive; ? = inconclusive; · = no result shown; [ ] = dose if it differs, or a comment. The full list was thinned out, with hits kept by preference. Unless noted, calls come from the whole dose curve; as a rule, active = well fitted curve in the direction sought with a large enough effect; inconclusive = small, poorly fitted or top-dose-only effect, or another doubt; inactive = no such curve, though single readings can be large; an effect the other way counts as inactive or inconclusive.

SMILES	AmpC inh no detg	NS1 function inh	CHX counter	Shiga inhibitor	AmpC detergent
O/N=C/c1cn(-c2ccccc2)nn1	-11%	·	27*	37	-9%
O=C(Nc1cccc2c1CCCC2)c1ccccc1F	-12%	5%	22*	44	4%
Cc1[nH]c2ccccc2c1C(=O)COC(=O)C1CCC1	-38%	-11%	23*	40	?
N/C(=N\OC(=O)CCc1ccccc1)c1ccccc1Cl	-24%	·	28*	107*	-14%
COCCCNC(=O)CSc1nc2c(sc3ccccc32)c(=O)n1CCc1ccc(OC)c(OC)c1	·	·	·	·	4%
Cc1ccccc1C(=O)NNC(=O)Nc1ccccc1	-28%	·	2	7	1%
COc1ccc(CNC(=O)Nc2ccc(C)c(C)c2)cc1	1%[2.29 µM]	-1%	33*	32	1%
Nc1nc(SCc2ccc(F)cc2)ns1	-18%	·	40*	69*	3%
CC(C)(C)C1CCc2c(sc(NC(=O)c3cc4ccccc4c(=O)o3)c2C(N)=O)C1 (configuration not stated)	·	·	·	·	4%
COc1ccc(-c2nnn(Cc3ccccc3F)n2)cc1	-27%	-2%	49*	96*	-4%
CN1CCN(C(=O)c2cnn(-c3ccc(F)cc3F)c2C2CCN(C(=O)OC(C)(C)C)CC2)CC1	·	·	·	·	2%
O=C(c1cc(COc2ccc(F)cc2Cl)on1)N1CCN(C2CCCC2)CC1	-7%	-2%	-3	19	4%
Oc1ccc(N=Cc2ccc(OCc3ccccc3)cc2)cc1	-26%	-6%	44*	80*	2%
COc1ccc(C(=O)n2nc(C)cc2Nc2ccccc2)cc1	-2%	-7%	43*	72	-6%
CC(=O)c1c(C)oc(C)c1CSCc1ccc(C(=O)O)o1	-4%	12%	-2	-5	2%
O=C(NCc1ccc2c(c1)OCO2)c1cc(-c2ccccc2Cl)on1	-33%	-22%	4	19	-7%
CC1CCC(=O)N(CCSc2ccccc2)CC1 (configuration not stated)	-5%	-6%	25*	37*	-16%
C[C@@H]1CN(C(=O)c2cc(COc3cccc(C(F)(F)F)c3)on2)C[C@H](C)O1	32%	-29%	19	-12	-5%
O=C(COC(=O)c1ccc([N+](=O)[O-])cc1)NCCC1=CCCCC1	-15%	·	·	·	·
COc1cccc(CNc2ncnc3cc(OC)c(OC)cc23)c1	3.2µM*	1%	-2	2	5%
CCOC(=O)c1c(NC(=O)CSc2cccc[n+]2[O-])sc(C(=O)Nc2ccccc2)c1C	26%[11.4 µM]	·	27*	72*	11%
Cc1ccc(-c2csc(NC(=O)CSC3=NCCS3)n2)cc1	-34%	3%	50*	69*	1%
Cc1ccc(Cn2ccnc2C(=O)Nc2ccccc2)cc1	-27%	·	27*	87*	?
O=C(N/N=C/c1ccc2c(c1)OCO2)c1cccnc1	-21%	5%	48*	104*	7%
Cn1c(=O)oc2cc(S(=O)(=O)CCC(=O)NCc3ccc(Cl)cc3)ccc21	·	·	·	·	7%
SMILES	AmpC inh no detg	NS1 function inh	CHX counter	Shiga inhibitor	AmpC detergent
CN(C(=O)Nc1ccccc1)C1CCCCC1	-18%	0%	14	67	5%
O=C(/C=C/c1ccc2c(c1)OCO2)Nc1nc2ccccc2s1	-14%	2%	41*	62*	?
COc1cccc(N2CC(O)=C(c3nc4ccccc4s3)C2=N)c1	-36%	-3%	33*	54*	-3%
O=C(Nc1cccc(Cl)c1)c1ccc(F)c(S(=O)(=O)NCc2ccc3c(c2)OCO3)c1	0%	14%	21*	-1	-12%
Nc1n[nH]c(N)c1N=Nc1ccccc1	-25%	1%	11	34	6%
O=C(Cn1c(=O)oc2ccccc21)NCc1ccc(Cl)cc1	·	·	·	·	6%
O=C(Nc1ccc2nc(-c3ccccn3)[nH]c2c1)C1CCCCC1	-23%	-8%	36*	57*	-4%
CCOC(=O)C1CCCN(C(=O)c2cc(Nc3ccc(OC)cc3OC)nc3ccccc23)C1 (configuration not stated)	130%	-22%	26	23	-11%
Clc1ccc(C2CC(c3ccccc3)Nc3ncnn32)cc1 (configuration not stated)	1.3µM*	-11%	-3	-1	?
CN(C)c1ccc(N=Nc2ccccc2C(=O)OCC(=O)NC2CCCC2)cc1	34%	-12%	24*	26*	-4%
O=c1c(-c2ccc3c(c2)OCCO3)coc2cc(OC3OC(CO)C(O)C(O)C3O)ccc12 (configuration not stated)	-19%	8%	40*	54*	-10%
CN1CCN(C(=O)c2cc(COc3ccccc3)on2)[C@@H](c2ccccc2)C1	57%	9%	55*	117*	-3%
Brc1ccccc1OCCOCCOc1cccc2cccnc12	2%	-50%	2	24	-1%
O=C1NC(c2cc(Cl)cc([N+](=O)[O-])c2O)Nc2ccccc21 (configuration not stated)	10%	1%	10	17	-7%
Cc1cccc(COc2ccc(-c3cc(C(F)(F)F)n4nc(C)cc4n3)cc2)c1	·	·	·	·	-3%
Cc1sc(NC(=O)c2ccco2)c(C(Nc2ccccn2)c2ccccc2)c1C (configuration not stated)	-14%	5%	13*	25	-6%
Cc1ccc(C(=O)COC(=O)C(CC(C)C)NC(=O)C2CCC(C)CC2)cc1 (configuration not stated)	·	·	·	·	-4%
CCOC(=O)C1CCN(C(=O)c2cc(COc3ccc(OC)c4ccccc34)on2)CC1	108%	4%	43*	82*	-13%
C/C(=N\NC(=O)c1nnn(-c2nonc2N)c1C)c1ccc(OCc2ccccc2)cc1	-17%	14%	22*	57*	5%
CCOC(=O)c1c(NC(=O)CN2CCCc3ccccc32)sc(C(C)=O)c1C	-24%	-2%	-1	48	-5%
